Records with an inconclusive call do not appear. Calls of active or inactive are those of the source. Unless noted, the call rests on the fitted dose curve; in most records, active means well fitted curve in the direction sought with a large enough effect; inconclusive means small, poorly fitted or top-dose-only effect, or another doubt; inactive means no such curve, though single readings can be large; an effect the other way counts as inactive or inconclusive.
Legend:
[1] = target: 3',5'-cyclic-AMP phosphodiesterase 4B (Homo sapiens) (UniProt Q07343); assay: qHTS Assay for Inhibitors of PDE-IV (AID 607; active means well fitted activation curve with a large enough effect in the main read-out, with a control signal flat, not every such curve was filed as active; further: % of control where 0% means no effect); settings: HEK293 ACTOne CNG channel cells, membrane potential fluorescence; series mostly up to 22.9 µM
Outline: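 Live HEK293 cells with a modified cyclic nucleotide-gated (CNG) channel report intracellular cAMP via membrane-potential dye fluorescence (ex 535/em 590 nm). Endogenous PDE-IV was targeted. Compounds were tested at up to 22.9 uM final; RO 20-1724 100 uM served as control.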

[2] = target: Guanine nucleotide-binding protein G(i) subunit alpha-1 (Homo sapiens) (UniProt P63096); assay: qHTS Assay for Inhibitors of RGS12 GoLoco Motif Activity (Green Fluorophore) (AID 879); settings: Galphai1/FITC-RGS12 GoLoco peptide, fluorescence polarization; series mostly up to 57.1 µM;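 further: 0% = labeled peptide with Gαi1 and full inhibition = labeled peptide alone without protein; negative values mean loss of peptide binding seen as reduced polarization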
Outline: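 Fluorescence polarization assay: 50 nM Gαi1 with 10 nM FITC-labeled RGS12 GoLoco peptide in 10 mM Tris pH 7.5, 150 mM NaCl, 0.1 mM GDP, 0.05% NP40, 10 min at room temperature with compound.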

[3] = Cell Viability - Mesenchymal (AID 546); settings: mesenchymal cells viability, qHTS; series mostly up to 91.7 µM;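 further: cells exposed to compound for 40 hours before reading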
Outline: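 Human kidney mesenchymal cells from normal renal glomeruli, 1000 cells/well, rested 5 hr at 37 °C, then treated 40 hr at 37 °C in complete medium. Cellular ATP read by CellTiter-Glo luminescence; AC50 from Hill-equation fits.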

[4] = Cellular Toxicity (caspase-3) HepG2 (AID 654); settings: HepG2 caspase-3 activation, luminescence, 0% = DMSO only, 100% = tamoxifen; series mostly up to 92.2 µM;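 further: cells exposed to compound for 16 hours before reading; 0% = DMSO alone and 100% = caspase signal from 100 µM tamoxifen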
Outline: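 Cells plated 5 hr at 37 °C, compound added, incubated 16 hr at 37 °C. Caspase-Glo 3/7 reagent followed, 20 min at room temperature, then luminescence read. Activation scored as signal increase; AC50 from Hill fit.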

[5] = Cellular Toxicity (caspase-3) HUV-EC-C (AID 656); settings: HUV-EC-C cells, caspase-3 activation (apoptosis), vehicle = 0, 100 µM tamoxifen = 100%; series mostly up to 92.2 µM
Outline: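 HUV-EC-C cells (1000/well) in complete medium, compound-treated 16 h at 37 °C; caspase-3/7 activity read by Caspase-Glo 3/7 luminescence. Normalized to DMSO (basal) and 100 uM tamoxifen (100%); AC50 from Hill-equation concentration-response fits.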

[6] = Cellular Toxicity (caspase-3) SHSY5Y (AID 657); settings: SH-SY5Y caspase-3 activation, DMSO zero, 10 µM staurosporine = 100%; series mostly up to 91.7 µM
Outline: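 SH-SY5Y human neuroblastoma cells, 1500/well, exposed to compound for 16 hours at 37 °C in complete medium. Caspase-3/7 activity read by Caspase-Glo luminescence after 1 hr at room temperature, normalized to DMSO and 10 uM staurosporine; AC50 from Hill fit.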

[7] = Cellular Toxicity (caspase-3) BJ (AID 658); settings: BJ fibroblasts, luminescence, normalized: DMSO 0%, staurosporine 100%; series mostly up to 91.7 µM
Outline: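 BJ human foreskin fibroblasts, 1000 cells/well, treated 16 hours at 37 °C in complete medium; caspase 3/7 activity by Caspase-Glo luminescence after 1 hr at room temperature. Normalized to DMSO and 10 uM staurosporine; AC50 from Hill fits.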

[8] = Cellular Toxicity (caspase-3) MRC-5 (AID 659); settings: MRC-5 cells, luminescence, normalized: DMSO 0%, 10 µM staurosporine 100%; series mostly up to 91.7 µM
Outline: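 MRC-5 human normal lung fibroblasts, 1500 cells/well, treated 16 h at 37 °C in complete medium. Caspase 3/7 measured by Caspase-Glo luminescence after 1 h at room temperature. Normalized to DMSO and 10 uM staurosporine; AC50 from Hill fit.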

[9] = Cellular Toxicity (caspase-3) SK-N-SH (AID 661); settings: SK-N-SH caspase-3 activation, qHTS, DMSO as zero, staurosporine as full; series mostly up to 91.7 µM
Outline: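 Human neuroblastoma SK-N-SH, 1500 cells/well, 5 hr pre-incubation, then compound 16 hr, 37 °C. Caspase-Glo 3/7 reagent, 1 hr RT, luminescence. Norm. to DMSO/10 uM staurosporine; Hill-fit AC50.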

[10] = Cellular Toxicity (caspase-3) H-4-II-E (AID 663); settings: H-4-II-E rat hepatoma, scaled: DMSO 0%, 100 µM tamoxifen 100%; series mostly up to 92.2 µM;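 further: cells exposed to compound for 16 hr before readout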
Outline: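 Rat hepatoma H-4-II-E cells (1500/well) plated 5 hr, then exposed to compound titrations for 16 hr at 37 °C. Caspase-Glo 3/7 luminescence read after 20 min at RT; data normalized to DMSO and 100 uM tamoxifen, AC50 from Hill fits.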

[11] = Cellular Toxicity (caspase-3) Hek293 (AID 664); settings: HEK293 caspase-3 activation, DMSO = 0%, 100 µM tamoxifen = 100%; series mostly up to 92.2 µM;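 further: cells exposed to compound for 16 h at 37 °C before readout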
Outline: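 Cells plated, 5 hr at 37 °C; compounds added; 16 hr at 37 °C; Caspase-Glo 3/7 reagent, 20 min RT; luminescence read. Activation expressed relative to DMSO and 100 uM tamoxifen, AC50 by Hill model.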

[12] = Cellular Toxicity (caspase-3) N2a (AID 665); settings: N2a cells, luminescence, normalized: DMSO 0%, 10 µM staurosporine 100%; series mostly up to 92.2 µM;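 further: compound exposure lasted 16 h at 37 °C before readout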
Outline: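 N2a cells, 1500/well, 5 h settle at 37 °C; cpd 16 h, 37 °C; Caspase-Glo 3/7, 1 h RT; luminescence. Norm: DMSO = 0, 10 uM staurosporine = 100%. AC50, Hill fit.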

[13] = Cellular Toxicity (caspase-3) NIH 3T3 (AID 666); settings: NIH 3T3 caspase-3 activation, apoptosis/toxicity, 0% DMSO, 100% is 100 µM tamoxifen; series mostly up to 92.2 µM;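 further: caspase signal read after 16 h compound exposure; 0% = DMSO basal and 100% = 100 µM tamoxifen stimulation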
Outline: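 Luminescence from aminoluciferin released by caspase-3/7 cleavage of a peptide substrate served as read-out. Mouse fibroblast NIH 3T3 cells were exposed to compounds over a concentration range for 16 hours, and AC50 values came from standard Hill modelling.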

[14] = Cellular Toxicity (caspase-3) Renal Proximal Tubule (AID 667); settings: renal proximal tubule cells, primary cells freshly taken from rat, solvent-only wells 0%, staurosporine 100%; series mostly up to 91.7 µM;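 further: cells exposed to compound for 16 hours at 37 °C before detection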
Outline: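 Freshly isolated primary rat kidney proximal tubule cells, 1000/well, treated 16 hr at 37 °C, then Caspase-Glo 3/7 luminescence after 1 hr. Normalized to DMSO and 10 uM staurosporine; AC50 from Hill fit.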

[15] = Cellular Toxicity (caspase-3) Jurkat (AID 655); settings: Jurkat caspase-3 activation, luminescence, DMSO = 0%, tamoxifen = 100%; series mostly up to 92.2 µM;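 further: cells exposed to compound for 16 h at 37 °C before reading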
Outline: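 Jurkat cells (5000/well) in complete medium exposed 16 h at 37 C; caspase-3/7 activity read by Caspase-Glo luminescence after 20 min at room temperature. Normalized to DMSO and 100 uM tamoxifen; AC50 from Hill fits.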

[16] = Cellular Toxicity (caspase-3) Mesangial (AID 660); settings: mesangial cells, normalized: DMSO 0%, 100 µM tamoxifen 100%; series mostly up to 91.7 µM
Outline: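 Mesangial cells, 1000/well, 5 h settle at 37 °C; compound 16 h, 37 °C; Caspase-Glo 3/7 reagent 20 min RT; luminescence. Norm.: DMSO = 0%, tamoxifen 100 uM = 100%. AC50, Hill fit.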

[17] = target: Cytochrome P450 3A4 (Homo sapiens) (UniProt P08684); assay: qHTS Assay for Inhibitors and Substrates of Cytochrome P450 3A4 (AID 884); settings: recombinant CYP3A4, Luciferin-PPXE luminescence; series mostly up to 57.1 µM; further: nearly all actives have a fitted effect of over 50% in size; further: potency means the concentration at half of the fitted maximal effect
Outline: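 20 nM human CYP3A4 with 25 uM Luciferin-PPXE (at KM) in 200 mM KPO4, preincubated 10 min with compound; NADPH regeneration started a 60 min RT reaction. Luciferin detected by luminescence, normalized to 57 uM ketoconazole as full inhibition.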

[18] = target: Cytochrome P450 2C9 (Homo sapiens) (UniProt P11712); assay: qHTS Assay for Inhibitors and Substrates of Cytochrome P450 2C9 (AID 883); settings: recombinant CYP2C9, luciferin-H luminescence, 60 min; series mostly up to 57.1 µM; further: on the % scale 0 is the no-effect control and ±100 the full control effect; nearly all actives have a fitted effect of over 60% in size
Outline: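 Signal: luciferase luminescence reporting luciferin produced by CYP2C9. Conditions: 10nM enzyme, Luciferin-H 100uM at KM, 25mM KPO4, 37C, 60 min NADPH-driven reaction. Reference: 57uM sulphaphenazole as 100% inhibition.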

[19] = target: Cytochrome P450 3A4 (Homo sapiens) (UniProt P08684); assay: qHTS Assay for Activators of Cytochrome P450 3A4 (AID 885); settings: recombinant CYP3A4, Luciferin-PPXE luminescence, 60 min; series mostly up to 57.1 µM; further: nearly all actives have a fitted effect of over 65% in size
Outline: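 Quantitative HTS format: compounds preincubated with 20nM human CYP3A4 and Luciferin-PPXE substrate at KM, reaction started by NADPH regeneration, stopped after 60 min, luciferase luminescence read 20 min later.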

[20] = target: Cytochrome P450 2C19 (Homo sapiens) (UniProt P33261); assay: qHTS Assay for Inhibitors and Substrates of Cytochrome P450 2C19 (AID 899); settings: recombinant CYP2C19, luciferin-H EGE luminescence; further: potency means the concentration at half of the fitted maximal effect; nearly all actives have a fitted effect of over 60% in size
Outline: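 Signal comes from luciferase acting on luciferin released by CYP2C19-mediated hydroxylation of Luciferin-H EGE, 10uM (KM). Assay mix: 5nM enzyme, 50mM KPO4; 60 min at 37C with NADPH regeneration. Data normalized against 57uM ketoconazole.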

Chain of 3',5'-cyclic-AMP phosphodiesterase 4B (Homo sapiens) (Q07343 whole entry, looked up): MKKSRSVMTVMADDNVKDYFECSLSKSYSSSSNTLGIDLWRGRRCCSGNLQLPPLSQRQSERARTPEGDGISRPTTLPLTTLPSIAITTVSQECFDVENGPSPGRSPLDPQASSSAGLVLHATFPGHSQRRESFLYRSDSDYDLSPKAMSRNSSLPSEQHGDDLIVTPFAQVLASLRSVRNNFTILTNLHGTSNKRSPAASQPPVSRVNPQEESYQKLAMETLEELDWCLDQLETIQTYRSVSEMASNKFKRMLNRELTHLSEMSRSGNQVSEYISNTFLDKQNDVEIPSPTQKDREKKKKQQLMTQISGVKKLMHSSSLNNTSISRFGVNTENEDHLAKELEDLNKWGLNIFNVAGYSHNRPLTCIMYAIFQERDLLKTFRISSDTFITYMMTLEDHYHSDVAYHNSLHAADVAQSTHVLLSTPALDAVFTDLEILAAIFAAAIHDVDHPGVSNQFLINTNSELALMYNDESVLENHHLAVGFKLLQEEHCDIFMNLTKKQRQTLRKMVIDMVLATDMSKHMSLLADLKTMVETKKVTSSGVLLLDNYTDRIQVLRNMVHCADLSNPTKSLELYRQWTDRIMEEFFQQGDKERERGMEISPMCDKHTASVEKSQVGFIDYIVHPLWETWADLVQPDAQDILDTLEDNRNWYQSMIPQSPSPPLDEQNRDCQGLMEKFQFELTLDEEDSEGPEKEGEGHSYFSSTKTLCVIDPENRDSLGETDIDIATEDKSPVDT
Chain of Cytochrome P450 3A4 (Homo sapiens) (P08684 whole entry, looked up): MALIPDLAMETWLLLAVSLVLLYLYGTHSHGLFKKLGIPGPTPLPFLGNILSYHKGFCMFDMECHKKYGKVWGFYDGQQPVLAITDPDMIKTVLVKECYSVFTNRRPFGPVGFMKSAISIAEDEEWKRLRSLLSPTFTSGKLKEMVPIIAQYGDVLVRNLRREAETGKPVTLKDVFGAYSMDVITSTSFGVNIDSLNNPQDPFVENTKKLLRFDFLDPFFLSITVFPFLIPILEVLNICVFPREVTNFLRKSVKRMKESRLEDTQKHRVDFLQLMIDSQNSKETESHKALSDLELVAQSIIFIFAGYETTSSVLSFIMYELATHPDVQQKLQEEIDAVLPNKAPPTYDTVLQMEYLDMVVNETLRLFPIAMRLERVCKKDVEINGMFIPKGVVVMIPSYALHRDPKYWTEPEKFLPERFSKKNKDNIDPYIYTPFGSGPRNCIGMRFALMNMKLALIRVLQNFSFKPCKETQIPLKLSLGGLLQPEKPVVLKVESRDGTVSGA
Chain of Cytochrome P450 2C19 (Homo sapiens) (P33261 whole entry, looked up): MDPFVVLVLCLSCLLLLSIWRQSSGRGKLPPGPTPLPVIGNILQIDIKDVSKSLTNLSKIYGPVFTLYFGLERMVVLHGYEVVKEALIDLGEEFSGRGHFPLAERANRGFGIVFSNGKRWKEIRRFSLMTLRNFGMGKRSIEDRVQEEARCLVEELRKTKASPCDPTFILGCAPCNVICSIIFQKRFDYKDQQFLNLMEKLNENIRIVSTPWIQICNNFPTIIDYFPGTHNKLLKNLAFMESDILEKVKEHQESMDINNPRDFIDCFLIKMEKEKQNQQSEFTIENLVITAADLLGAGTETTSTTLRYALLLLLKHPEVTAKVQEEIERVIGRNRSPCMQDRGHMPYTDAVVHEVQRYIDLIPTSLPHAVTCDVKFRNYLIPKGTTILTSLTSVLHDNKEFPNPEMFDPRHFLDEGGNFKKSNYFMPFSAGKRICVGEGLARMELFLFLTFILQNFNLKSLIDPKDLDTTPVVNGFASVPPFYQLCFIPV
Chain of Cytochrome P450 2C9 (Homo sapiens) (P11712 whole entry, looked up): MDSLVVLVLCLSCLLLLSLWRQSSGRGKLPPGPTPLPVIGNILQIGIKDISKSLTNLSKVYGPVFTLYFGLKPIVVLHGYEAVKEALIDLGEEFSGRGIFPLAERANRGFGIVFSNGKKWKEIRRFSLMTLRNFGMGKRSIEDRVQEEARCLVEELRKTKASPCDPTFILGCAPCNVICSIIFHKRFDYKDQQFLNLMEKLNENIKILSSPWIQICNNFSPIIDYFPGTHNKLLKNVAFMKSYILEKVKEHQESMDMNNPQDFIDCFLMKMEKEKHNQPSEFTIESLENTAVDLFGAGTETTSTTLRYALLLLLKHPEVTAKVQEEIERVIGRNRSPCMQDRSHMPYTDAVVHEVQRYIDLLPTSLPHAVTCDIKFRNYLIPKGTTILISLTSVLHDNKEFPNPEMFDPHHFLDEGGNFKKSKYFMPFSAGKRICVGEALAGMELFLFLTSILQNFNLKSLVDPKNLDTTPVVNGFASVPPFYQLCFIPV
Chain of Guanine nucleotide-binding protein G(i) subunit alpha-1 (Homo sapiens) (P63096 whole entry, looked up): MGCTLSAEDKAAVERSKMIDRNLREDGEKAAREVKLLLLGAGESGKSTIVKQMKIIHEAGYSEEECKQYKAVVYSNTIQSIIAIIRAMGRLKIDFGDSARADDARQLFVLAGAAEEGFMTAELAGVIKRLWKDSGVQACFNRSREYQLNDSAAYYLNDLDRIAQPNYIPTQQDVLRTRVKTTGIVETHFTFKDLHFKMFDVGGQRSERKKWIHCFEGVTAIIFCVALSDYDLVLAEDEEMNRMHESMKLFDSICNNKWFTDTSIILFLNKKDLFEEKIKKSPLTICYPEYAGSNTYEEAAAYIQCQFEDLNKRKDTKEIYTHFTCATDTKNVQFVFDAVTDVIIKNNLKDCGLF

CC(=O)O[C@H]1C(=O)[C@@]2(C)[C@H]([C@H](OC(=O)c3ccccc3)[C@]3(O)C[C@H](OC(=O)[C@H](O)[C@@H](NC(=O)c4ccccc4)c4ccccc4)C(C)=C1C3(C)C)[C@]1(OC(C)=O)CO[C@@H]1C[C@@H]2O
inactive: outcome [1] | outcome [2]

Nc1ccccc1N
inactive: outcome [3] | outcome [4] | outcome [5] | outcome [6] | outcome [7] | outcome [8] | outcome [9] | outcome [10] | outcome [11] | outcome [12] | outcome [13] | outcome [14]

CC(=O)O[C@@H]1CC(C)=C2[C@H]1[C@H](C)CC[C@H]2/C=C(\C)C(=O)O
inactive: outcome [3] | outcome [4] | outcome [15] | outcome [5] | outcome [6] | outcome [7] | outcome [8] | outcome [16] | outcome [9] | outcome [10] | outcome [11] | outcome [12] | outcome [13] | outcome [14] | Potency [17]

Cc1ccc(N)cc1O
inactive: outcome [3] | outcome [4] | outcome [15] | outcome [5] | outcome [6] | outcome [7] | outcome [8] | outcome [16] | outcome [9] | outcome [10] | outcome [11] | outcome [12] | outcome [13] | outcome [14] | Potency [17]

Nc1nc2c(ncn2[C@@H]2O[C@H](CO)[C@@H](O)[C@H]2O)c(=O)[nH]1
inactive: Potency [17]

COc1ccc2c(OC)c3ccoc3nc2c1OC
active: Potency [17] 12.6 µM | Potency [20] 10 µM
inactive: outcome [1] | outcome [18] | outcome [19]

Cc1ccccc1CN1C2=NCCN2C(=O)C2=C1CCN(Cc1ccccc1)C2
inactive: outcome [1] | activity change, positive = activation [19] -40.7% [at 11.4 µM]

CC(C)C(N)C(=O)OCCOCn1cnc2c(=O)[nH]c(N)nc21 (stereo unspecified)
inactive: Potency [17]

CC(=O)c1cc2c(cc1O)OC(C)(C)C=C2
inactive: outcome [19]

COc1ccc(C[C@H](N)C(=O)N[C@@H]2[C@H](O)[C@H](n3cnc4c(N(C)C)ncnc43)O[C@@H]2CO)cc1
inactive: outcome [1] | outcome [19]

Reference: PubChem BioAssay (NCATS)
